From PubChem BioAssay
FLuc counter: firefly luciferase modulation, counter-screen for miR-21 project; P08659; purified FLuc, Km substrates, luminescence inhibition; Potency, µM (titrated, usually from 57.5 µM), without a hit: at the top dose activity change, negative = inhibition, usual class: inhibitors; 6.9% of 360,000 active; AID 588342;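 further: plate controls were vehicle for no effect and reference inhibitor for full effect; nearly all actives have a fitted effect of over 55% in size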
Target sequence (P08659 whole entry, looked up): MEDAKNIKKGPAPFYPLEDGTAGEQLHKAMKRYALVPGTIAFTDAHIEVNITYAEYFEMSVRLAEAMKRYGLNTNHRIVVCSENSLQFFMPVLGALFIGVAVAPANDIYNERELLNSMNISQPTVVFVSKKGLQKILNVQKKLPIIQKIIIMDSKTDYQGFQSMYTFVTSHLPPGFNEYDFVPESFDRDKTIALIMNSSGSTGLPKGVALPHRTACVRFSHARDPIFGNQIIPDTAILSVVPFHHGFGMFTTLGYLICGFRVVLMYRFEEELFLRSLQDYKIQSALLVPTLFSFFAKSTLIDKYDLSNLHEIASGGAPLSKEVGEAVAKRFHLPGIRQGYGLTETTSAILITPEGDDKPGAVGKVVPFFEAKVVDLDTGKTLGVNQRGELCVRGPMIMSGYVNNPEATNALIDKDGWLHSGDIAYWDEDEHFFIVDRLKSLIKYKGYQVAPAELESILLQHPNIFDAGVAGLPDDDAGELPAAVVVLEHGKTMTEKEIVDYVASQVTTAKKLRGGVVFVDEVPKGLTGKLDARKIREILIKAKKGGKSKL
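Purified P. pyralis luciferase, 10 nM final, with Km-level 10 uM D-luciferin and 10 uM ATP in 50 mM Tris acetate pH 7.5, 10 mM Mg acetate, 0.01% Tween-20, 0.05% BSA; 6-point qHTS titration about 60 µM downward; luminescence read.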
NPC1 prom act: activators of NPC1 promoter | Potency, µM (top dose mostly 9.22 µM), inactives show at the top dose activation, hits mostly activators | Huh7 NPC1 promoter luciferase reporter, 24 h | 2.4% of 320,000 active; further: % of control where 0% means no effect; nearly all actives have a fitted effect of over 60% in size
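Huh7 cells stably carrying NPC1 promoter–luciferase, plated in Opti-MEM with 10% FBS for 2 h, were exposed to compound in DMSO for 24 h at 37 °C; luciferase reagent was added for 10 min and luminescence read.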
Rab9 promoter act: activators of Rab9 promoter | Huh7 Rab9 promoter-luciferase reporter, luminescence, 24 h | Potency, µM (top dose mostly 9.22 µM), without a hit: at the top dose activation, negative = inhibition, most hits filed as activators | 2.8% of 320,000 active | AID 485297; further: % of control where 0% means no effect; nearly all actives have a fitted effect of over 60% in size
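Steps: seed 1500 Huh7 Rab9-luc cells per well, rest 2 h at 37 °C; add compound in DMSO; incubate 24 h; add luciferase reagent, 10 min ambient; read luminescence.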
ELG1 genotox: genotoxicity induction in ELG1-luciferase HEK293T cells; HEK293T ELG1-luciferase reporter, luminescence, 16 h; AID 504466; 1.3% of 330,000 active; Potency, µM (doses to about 46 µM), without a hit: top-dose activity change, positive = activation, actives largely listed as activators; further: % of control where 0% means no effect; nearly all actives have a fitted effect of over 60% in size
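Reporter readout depends on ELG1 protein level, which increases with genetic stress. After 16 hr compound exposure at 37 °C, luciferase activity was quantified using ONE-Glo.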
SMN2 splice up: SMN2 splice variant enhancement | HEK293 SMN2-luciferase splicing reporter, luminescence, 30-36 h | 2.8% of 210,000 active | Potency, µM (titrated, usually from 46.1 µM), inactives show at the top dose activity change, positive = activation, usual class: activators; further: % of control where 0% means no effect; nearly all actives have a fitted effect of over 55% in size
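HEK293 cells carry an SMN2 minigene-luciferase reporter in which exon 7 inclusion puts luciferase in frame. Cells were seeded at 2000 cells/well, attached for 10-12 hours, then exposed to compounds for 30-36 hours at 37C before ONE-Glo luminescence.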
ELG1 DNA repair: ELG1-dependent DNA repair inhibition; Potency, µM (top dose mostly 46.1 µM), inactives show at the highest dose activity change, negative = inhibition, actives largely listed as inhibitors; 2.3% of 330,000 active; AID 504467; HEK293T ELG1-luciferase reporter, luminescence, 16 h; DNA damage induced by 5-fluorouridine; further: on the % scale 0 is the no-effect control and ±100 the full control effect; nearly all actives have a fitted effect of over 55% in size
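HEK293T cells expressing luciferase-tagged ELG1 (2,000/well) received 5-Fluorouridine plus compound or DMSO for 16 hr at 37 °C. Luciferase was read by ONE-Glo luminescence after 30 min at room temperature.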
An asterisk follows results filed as active; ? = inconclusive; / = no result given; [ ] = dose if it differs, or a comment. In the library only some 9.2% were active in any assay of this set; here they are far more common. The call rests on the fitted dose curve; in most records, active means well fitted curve in the direction sought with a large enough effect; inconclusive means small, poorly fitted or top-dose-only effect, or another doubt; inactive means no such curve, though single readings can be large; an effect the other way counts as inactive or inconclusive. Potency means the concentration at half of the fitted maximal effect.

SMILES | FLuc counter | NPC1 prom act | Rab9 promoter act | ELG1 genotox | SMN2 splice up | ELG1 DNA repair
CCN(Cc1ccccc1)S(=O)(=O)c1ccc(C(=O)Nc2nnc(C3CC3)o2)cc1 | 2% | -12% | -7% | -12% | -63% | 12µM*
O=C(Nc1nccs1)c1csc2c1CCCC2 | 13µM* | 28% | 28% | 8% | 26% | ?
NC(=O)c1cccc2c3c([nH]c12)CCCC3 | 24µM* | 14% | -4% | 8% | -4% | ?
O=C(Nc1cccc(-c2nc3cccnc3s2)c1)c1cccnc1Cl | 17µM* | 22% | 23% | -7% | / | ?
COc1ccc(NC(=O)NCCN2C(=O)C3C4C=CC(C4)C3C2=O)cc1 (stereo not given) | ? | ? | ? | ? | 11µM* | ?
Cc1ccc(N/C=C/C(=O)c2sc(-c3ccccc3)nc2C)cc1 | 6µM* | -2% | 2% | -4% | -12% | ?
COC(=O)CSc1nnc(-c2ccc(OC)c(OC)c2)o1 | -23% | -5% | -2% | 1% | 1% | -15%
CCOC(=O)N1CCN(C(=O)CNC2CCCCCCC2)CC1 | 2% | -6% | -2% | -1% | 8% | 6%
COc1cccc(C(=O)Nc2cccc3ccccc23)c1 | -15% | 0% | 6% | 4% | / | 6%
N/C(=N\OC(=O)c1ccccc1Br)c1ccc([N+](=O)[O-])cc1 | 5.4µM* | 4µM* | 3.5µM* | ? | / | ?
COc1ccc(/C=N/NC(=O)c2nc(-c3ccccc3)n(-c3ccccc3)n2)cc1OC | 17µM* | -8% | 7% | 0% | -2% | 13µM*
Cc1nc2ccccc2c(=O)n1/N=C/c1ccccc1 | ? | 3% | 4% | 2% | 4% | ?
O=C(CNC(=O)c1ccc(Cl)cc1Cl)OCn1nnc2ccccc2c1=O | -3% | -1% | -2% | 1% | / | 16%
CCN1CCOC(CC(=O)Nc2ccc([N+](=O)[O-])cc2)C1=O (stereo not given) | 0% | -1% | -2% | 1% | / | 27%
Cc1ccc(N(C(=O)CNC(=O)c2ccco2)C(C(=O)NCC2CCCO2)c2ccccc2)c(C)c1 (stereo not given) | 2% | -3% | 9% | -27% | / | 4%
CCOc1ccccc1Nc1nnc(SCc2nnc(-c3cc(OC)c(OC)c(OC)c3)o2)s1 | -1% | 0% | -2% | -6% | -18% | 5.8µM*
O=C(Nc1ccccn1)c1ccc2c(c1)OCCO2 | 6.7µM* | 1.1µM* | 0.63µM* | 8% | 2.5µM* | ?
COC(=O)C1=C(C(=O)OC)[C@@H]2N(Cc3ccccc3)c3ccccc3[C@@]23C[C@@H](C(=O)OC)N(C(=O)NCc2ccccc2)C3=C1 | / | / | / | / | 11% | /
CN(C)C(=O)c1nnsc1Sc1ccc(Cl)cc1 | 0% | 10% | 25% | 3% | 12% | 0%
COc1cccc(Nc2nnc(SCN3C(=O)c4ccccc4C3=O)s2)c1 | 5% | 1% | -1% | 9% | 28% | ?
COc1cccc(C(=O)Nc2c3c(nn2-c2ccc(Cl)cc2)CS(=O)(=O)C3)c1 | 3% | / | / | / | / | /
O=C(Nc1nc2ccccc2s1)c1ccc(OCC2CCCO2)cc1 (stereo not given) | 0.76µM* | 3.2µM* | 0.4µM* | ? | / | ?
O=C(CCc1nnc(Cc2c[nH]c3ccccc23)o1)NCC1CC12CCCCC2 (stereo not given) | -8% | 1% | 10% | -1% | / | 9%
COc1ccc(-c2nc3ccccc3o2)cc1NC(=O)COc1ccc(C(C)(C)C)cc1 | -1% | / | / | / | 5µM* | /
O=C(CSc1nc2ccc(Nc3nc(N4CCOCC4)nc(N4CCOCC4)n3)cc2s1)N1CCOCC1 | 1% | -2% | -10% | -2% | 12% | 2.6µM*
SMILES | FLuc counter | NPC1 prom act | Rab9 promoter act | ELG1 genotox | SMN2 splice up | ELG1 DNA repair
CN(C)c1ccc(C2=NOC(CN3C(=O)c4ccccc4S3(=O)=O)C2)cc1 (stereo not given) | 3µM* | 3.2µM* | 0.63µM* | ? | 13µM* | ?
Cc1ccc(S(N)(=O)=O)cc1NC(=O)c1ccc2c3c(cccc13)CC2 | -16% | -4% | -4% | -3% | / | 7%
COC(=O)c1ccc(NC(=O)CCc2c(C)nn(-c3ccc(N4CCCCC4)nn3)c2C)cc1 | 9.5µM* | / | / | / | / | /
COc1ccc(NC(=O)c2c(C)oc3ccc(O)c(CN4CCN(C)CC4)c23)cc1Cl | -3% | / | / | / | -8% | /
NNC(=O)c1ccc(Cn2cc(Cl)cn2)cc1 | 0% | 0% | -3% | 0% | -3% | ?
COc1ccc(-n2nc(C(=O)NCC(=O)NCCCN3CCCCCC3)c3ccccc3c2=O)cc1Cl | 4% | -6% | -3% | -2% | -59% | 8%
CC(C)(C)C(=O)Nc1cccc2[nH]ncc12 | -2% | 1% | -6% | -2% | -8% | -8%
CCc1nnc(NC(=O)CSc2ncc(-c3ccccc3)n2C)s1 | ? | 7% | 29% | 18µM* | -19% | ?
N#C/C(=C\c1ccc2c(c1)OCCO2)C(=O)Nc1nccs1 | 0.6µM* | 2% | 1% | 10% | / | ?
Cc1[nH]c2ccc3ncccc3c2c1C | 21µM* | 1% | 3% | 3% | -30% | 3%
O=C(NCCSc1ccc(Br)cc1)c1ccccc1 | -11% | -2% | 1% | 1% | -4% | 1%
CC(C)c1nnc(NC(=O)C2CCCO2)s1 (stereo not given) | -4% | 2% | 4% | 7% | / | ?
CN(C)c1ccc(Nc2nc(-c3cccnc3)cs2)cc1 | 0.43µM* | 3.5µM* | 0.89µM* | 1.5µM* | 16µM* | ?
Nc1ccc2oc(-c3ccccc3Cl)cc(=O)c2c1O | 6.7µM* | 3.2µM* | 4µM* | 16µM* | 11µM* | ?
Cc1cc(F)ccc1NC(=O)Nc1ccc2c(c1)OCO2 | -4% | 25% | 29% | ? | / | ?
COc1cc(NC(=S)N2CCN(C(c3ccccc3)c3ccccc3)CC2)cc(OC)c1 | -2% | 2% | -14% | -19% | 13µM* | -3%
CC(=O)N1N=C(c2ccc(C)o2)CC1c1ccc(Br)cc1 (stereo not given) | ? | 2.5µM* | ? | ? | ? | ?
CCN(CC)C(=O)CSc1ncccc1-c1nc2ccccc2[nH]1 | 24µM* | 1% | 1% | 5% | / | ?
CC1=NN(C(N)=S)C(=O)C1N=Nc1ccccc1O (stereo not given) | -5% | 26% | 8% | 0% | / | -5%
CN1CCN(c2nc(-c3cc4ccccc4o3)cs2)CC1 | 4.8µM* | ? | ? | ? | 13µM* | ?
COc1ccccc1C(=O)O/N=C(\N)c1ccccn1 | 11µM* | 1.4µM* | 1.3µM* | ? | / | ?
Cc1ccc(-c2nn3c(C)nnc3s2)cc1NC(=O)CSc1ccc(Cl)cc1 | -3% | -3% | -3% | 1% | -26% | 21µM*
O=C(CN1C(=O)C2C3C=CC(C4CC34)C2C1=O)Oc1ccccc1 (stereo not given) | -14% | -3% | -1% | 3% | -3% | 18%
